Experimental data taken from a collection of fitness landscapes (doi:10.1016/j.celrep.2020.107928).
Whole data set: some 81,000 sequences, median “one-hybrid fitness for binding NBS DNA” near -0.1, cut for the highest 2% near 0.36. The entries come from a sample that favours the highest values as a whole.

B1: Caulobacter ParB omega fusion; a variant is named by its letters at X, in order, B8GW30 (parent)
chain: MESVVVGEPGMSEGRRGLGRGLSALLGEVDAAPAQAPGEQLGGSREAPIEILQRNPDQPRRTFREEDLEDLSNSIREKGVLQPILVRPSPDTAGEYQIVAGERAWRAAQRAGLKTVPIMVRELDDLAVLEIGIIENVQRADLNVLEEALSYKVLMEKFERTQENIAQTIGKSXSHVANXMRLLXLPDEVQSYLVSGELTAXHARAIAAAADPVALAKQIIEGGLSVRETEALARKAPNLSAGKSKGGRPPRVKDTDTQALESDLSSVLGLDVSIDHRGSTGTLTITYATLEQLDDLCNRLTRGI

Variants of: B1
Experiment: one-hybrid fitness for binding NBS DNA (the Noc-binding site; scaled: cognate 1, non-cognate 0); higher = stronger binding
Conditions: with NBS DNA site
How it was run: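 Bacterial one-hybrid selection in E. coli USO rpoZ- hisB- pyrF- with a HIS3 reporter carrying the site 19 bp from the promoter, screening Caulobacter ParB libraries with four specificity codons randomised (NNS). Cells grew 48 hours at 37°C on M9-minus-histidine plus 0.1 mM IPTG and 5 mM 3-AT. Plasmids before and after selection were Illumina-sequenced, three replicate libraries pooled, and variants under 10 reads dropped. Fitness is the log change in variant-to-wild-type read ratio, rescaled to cognate 1, non-cognate 0.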

Row | Variant | one-hybrid fitness for binding NBS DNA
1 | SYLM | ≤ 0.2
2 | SHDP | ≤ 0.2
3 | PPLD | ≤ 0.2
4 | IVCR | ≤ 0.2
5 | GYLC | ≤ 0.2
6 | RMNH | 0.26
7 | RHNT | 0.508
8 | RPNT | ≤ 0.2
9 | RMNT | 0.546
10 | RCNT | 0.589
11 | RMDT | 0.226
12 | RFNT | 0.279
13 | RHND | ≤ 0.2
14 | RHDT | 0.258
15 | ADTR | ≤ 0.2
16 | WVAC | ≤ 0.2
17 | TAAM | ≤ 0.2
18 | SGRG | ≤ 0.2
19 | CNSI | ≤ 0.2
20 | HRTD | ≤ 0.2
21 | KSYC | ≤ 0.2
22 | QIPR | 0.203
23 | QERR | 0.245
24 | QIYR | 0.348
25 | QWRR | 0.355

Row | Variant | one-hybrid fitness for binding NBS DNA
26 | QCRR | 1.13
27 | QPRR | 0.365
28 | QPYR | ≤ 0.2
29 | QIRR | 0.867
30 | GWMI | ≤ 0.2
31 | TGPP | ≤ 0.2
32 | RGHW | ≤ 0.2
33 | KLGK | ≤ 0.2
34 | AATY | ≤ 0.2
35 | KFTC | ≤ 0.2
36 | SYMR | ≤ 0.2
37 | GWRK | ≤ 0.2
38 | FEGS | ≤ 0.2
39 | RYSR | 0.452
40 | RYHH | ≤ 0.2
41 | RYNR | 0.519
42 | RYHP | ≤ 0.2
43 | RYKG | ≤ 0.2
44 | RYSD | ≤ 0.2
45 | RYHR | 0.471
46 | RYKR | 0.744
47 | RYNH | 0.209
48 | RYVR | 0.269
49 | RYSP | ≤ 0.2
50 | RYDR | 0.207

Row | Variant | one-hybrid fitness for binding NBS DNA
51 | THIG | ≤ 0.2
52 | RYPR | ≤ 0.2
53 | RYWR | 0.269
54 | RYQN | ≤ 0.2
55 | RYIR | 0.203
56 | RYQR | 0.44
57 | RYRR | 0.726
58 | RYGP | ≤ 0.2
59 | RYQP | ≤ 0.2
60 | RYLR | 0.354
61 | RYGH | ≤ 0.2
62 | RYGR | 0.432
63 | RYYR | 0.404
64 | QYAV | ≤ 0.2
65 | ENTF | ≤ 0.2
66 | ECNK | ≤ 0.2
67 | PSCV | ≤ 0.2
68 | ALDS | ≤ 0.2
69 | AKVC | ≤ 0.2
70 | RYFR | 0.241
71 | RYAP | ≤ 0.2
72 | RYCD | ≤ 0.2
73 | RYAR | 0.43
74 | RYCR | 0.377
75 | RYCN | ≤ 0.2

Row | Variant | one-hybrid fitness for binding NBS DNA
76 | REYM | ≤ 0.2
77 | RFAG | ≤ 0.2
78 | QAYK | ≤ 0.2
79 | QSRK | 0.376
80 | QARK | 0.37
81 | QMDK | ≤ 0.2
82 | QSYK | ≤ 0.2
83 | QADK | ≤ 0.2
84 | QPRK | ≤ 0.2
85 | QCYK | ≤ 0.2
86 | QMYK | ≤ 0.2
87 | QCRK | 0.478
88 | QMRK | 0.387
89 | QLRK | 0.336
90 | GVLR | ≤ 0.2
91 | WSLR | ≤ 0.2
92 | LIRR | ≤ 0.2
93 | KRDL | ≤ 0.2
94 | YEVL | ≤ 0.2
95 | QTRK | 0.546
96 | QKRK | 0.429
97 | QKNK | ≤ 0.2
98 | QTYK | ≤ 0.2
99 | QTDK | ≤ 0.2
100 | QKDK | ≤ 0.2

Row | Variant | one-hybrid fitness for binding NBS DNA
101 | YNVR | ≤ 0.2
102 | VWSR | ≤ 0.2
103 | HGEV | ≤ 0.2
104 | TVPQ | ≤ 0.2
105 | NGAE | ≤ 0.2
106 | FGAR | 0.385
107 | CGAE | 0.595
108 | CGFR | ≤ 0.2
109 | FGYR | ≤ 0.2
110 | CGAR | 0.441
111 | FGFR | ≤ 0.2
112 | CGYR | ≤ 0.2
113 | CGVE | ≤ 0.2
114 | ITGA | ≤ 0.2
115 | QREE | ≤ 0.2
116 | CKNS | ≤ 0.2
117 | ATHI | ≤ 0.2
118 | YEAF | ≤ 0.2
119 | WRNM | ≤ 0.2
120 | TRHT | 0.364
121 | LQMW | ≤ 0.2
122 | YQHT | ≤ 0.2
123 | QTGG | 0.204
124 | QIGS | 0.295
125 | QSGP | ≤ 0.2

Row | Variant | one-hybrid fitness for binding NBS DNA
126 | QSGH | ≤ 0.2
127 | QSGR | 0.547
128 | QIGD | ≤ 0.2
129 | QTGM | 0.3
130 | QCGR | 0.764
131 | QTGR | 0.813
132 | QGGR | ≤ 0.2
133 | QPGR | ≤ 0.2
134 | QIGR | 0.437
135 | LCEP | ≤ 0.2
136 | GKTT | ≤ 0.2
137 | LKMC | ≤ 0.2
138 | WIPG | ≤ 0.2
139 | IPHT | ≤ 0.2
140 | YLLF | ≤ 0.2
141 | SHQN | ≤ 0.2
142 | LRKG | ≤ 0.2
143 | QQKR | 1.1
144 | QQKL | 0.327
145 | QQKE | 0.335
146 | QQVR | 0.491
147 | QQVD | ≤ 0.2
148 | QQVH | ≤ 0.2
149 | AGDY | ≤ 0.2
150 | GMLG | ≤ 0.2

Row | Variant | one-hybrid fitness for binding NBS DNA
151 | RCVE | ≤ 0.2
152 | YVKV | ≤ 0.2
153 | QRYD | 0.222
154 | QRWP | ≤ 0.2
155 | QRRD | 0.356
156 | QRRS | 0.787
157 | QRYS | 0.646
158 | QRRN | 0.547
159 | QRRP | 0.359
160 | QRWN | ≤ 0.2
161 | QRWS | 0.54
162 | QRYP | ≤ 0.2
163 | QRYN | 0.319
164 | NAHV | ≤ 0.2
165 | FSNM | ≤ 0.2
166 | SRRP | ≤ 0.2
167 | THHR | ≤ 0.2
168 | VCSD | ≤ 0.2
169 | WQLA | ≤ 0.2
170 | RTRG | 0.215
171 | CCQR | ≤ 0.2
172 | CVKA | ≤ 0.2
173 | MAIS | ≤ 0.2
174 | NATF | ≤ 0.2
175 | MAFC | ≤ 0.2

Row | Variant | one-hybrid fitness for binding NBS DNA
176 | ECWS | ≤ 0.2
177 | QREN | ≤ 0.2
178 | QCES | 0.301
179 | QRES | 0.469
180 | PSVG | ≤ 0.2
181 | QICT | 0.266
182 | QTCH | 0.319
183 | QTCD | ≤ 0.2
184 | QTCT | 0.571
185 | QPCT | ≤ 0.2
186 | QHCT | 0.294
187 | QCCT | 0.521
188 | QSCT | 0.386
189 | QLCT | 0.345
190 | SKPI | ≤ 0.2
191 | DYFM | ≤ 0.2
192 | LNNN | ≤ 0.2
193 | EHQL | ≤ 0.2
194 | GRLL | ≤ 0.2
195 | SFYC | ≤ 0.2
